“And” between values parts separate entries of the source, which are not always exact repeats. Equal entries are not always repeated. About 150 (2.7%) of roughly 5,600 compounds showed an effect of 50% or more. Shown is part of a subset that was picked to be rich in strong results.

In general, inhibition refers to the change of the read-out against control, counted positive when it falls.

The target in test [1] is T1, Protein deacetylase HDAC6 (Homo sapiens) (UniProt Q9UBN7).
T1 sequence (whole entry): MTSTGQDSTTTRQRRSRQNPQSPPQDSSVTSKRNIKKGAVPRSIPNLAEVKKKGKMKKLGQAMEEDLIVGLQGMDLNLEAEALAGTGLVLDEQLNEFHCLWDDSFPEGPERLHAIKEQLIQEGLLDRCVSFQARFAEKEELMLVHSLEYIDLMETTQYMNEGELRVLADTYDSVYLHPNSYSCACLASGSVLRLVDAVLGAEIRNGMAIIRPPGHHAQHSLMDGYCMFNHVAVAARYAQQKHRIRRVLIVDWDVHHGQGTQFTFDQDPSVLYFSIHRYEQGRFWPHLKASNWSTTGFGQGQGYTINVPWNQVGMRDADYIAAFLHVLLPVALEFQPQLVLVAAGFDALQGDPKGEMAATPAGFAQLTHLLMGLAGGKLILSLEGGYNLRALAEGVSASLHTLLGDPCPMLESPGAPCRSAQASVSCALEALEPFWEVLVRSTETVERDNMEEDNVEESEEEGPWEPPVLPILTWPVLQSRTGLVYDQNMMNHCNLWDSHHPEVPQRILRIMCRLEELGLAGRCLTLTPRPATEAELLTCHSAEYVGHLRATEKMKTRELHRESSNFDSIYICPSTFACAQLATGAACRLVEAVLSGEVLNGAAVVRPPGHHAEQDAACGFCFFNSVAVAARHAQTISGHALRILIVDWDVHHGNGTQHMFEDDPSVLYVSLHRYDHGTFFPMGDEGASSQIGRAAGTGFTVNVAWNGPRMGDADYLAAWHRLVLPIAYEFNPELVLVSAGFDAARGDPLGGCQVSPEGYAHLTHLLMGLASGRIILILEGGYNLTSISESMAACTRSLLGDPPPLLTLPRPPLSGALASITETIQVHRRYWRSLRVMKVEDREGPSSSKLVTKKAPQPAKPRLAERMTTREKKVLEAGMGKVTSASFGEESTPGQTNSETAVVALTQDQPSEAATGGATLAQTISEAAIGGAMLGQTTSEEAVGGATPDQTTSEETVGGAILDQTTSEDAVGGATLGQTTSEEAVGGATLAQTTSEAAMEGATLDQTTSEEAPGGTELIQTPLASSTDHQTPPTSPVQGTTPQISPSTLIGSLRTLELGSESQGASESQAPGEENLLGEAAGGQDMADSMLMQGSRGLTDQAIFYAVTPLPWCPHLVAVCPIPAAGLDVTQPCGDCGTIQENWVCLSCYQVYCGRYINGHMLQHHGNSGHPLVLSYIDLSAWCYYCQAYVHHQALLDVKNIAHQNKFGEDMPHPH
Particulars: at 10 µM.

Test [2] has as its target Protein deacetylase HDAC6 (Homo sapiens) (UniProt Q9UBN7). As to conditions: at 10 µM. This is another data set of the same source.

For `C[C@H]1NC(=O)NC1=O`, the inhibition in test [1] is 0.16%. On the same count and under the same terms, for `O=[Si]=O.O=[Si]=O.O=[Si]=O.O=[Si]=O.[O]=[Mg].[O]=[Mg].[O]=[Mg]` the value was 97.2%; for `C[N+](C)(C)[C@@H](Cc1c[nH]c(=S)[nH]1)C(=O)[O-]`, 0.31%; for `CC(C)CCC[C@@H](C)[C@H]1CC[C@H]2[C@@H]3CCC4=CC(=NO)CC[C@]4(C)[C@H]3CC[C@]12C`, 4.46%. The same measure, in the same setting: as for `CC(C)OC(=O)Nc1cccc(Cl)c1`, the figure is -4.5%; as for `CN1C[C@@H]2CN(c3ccc(-c4ccccc4)nn3)C[C@@H]2C1`, 57.6%. Still for that read-out and setting: as for `O=C(O)c1ccc2c(c1)C(=O)N(c1cccc(Oc3ccc([N+](=O)[O-])cc3)c1)C2=O`, the figure is 23.5%; as for `COc1cc(OC)c(/C=C2/C(=O)Nc3ccccc32)c(OC)c1`, -2.63%.

For `O=C(NO)c1cnc(N2CCN(S(=O)(=O)c3ccc4ccccc4c3)CC2)nc1`, the inhibition in test [1] stood at 96.2%. `COc1ccc(-c2cnc3c(-c4cccc5ncccc45)cnn3c2)cc1`: the inhibition in test [1] is -5.32% and -3.01%. Still for that read-out and setting: as for `COc1cc(O)c(C(=O)c2ccccc2)cc1S(=O)(=O)O`, the figure is 2.56%. On the same count and under the same terms, as for `N=C1N[C@H]2[C@H](CS[C@H]2CCCCC(=O)O)N1`, the figure is 1.67%; as for `O=c1cc(-c2ccc(O)c(O)c2)oc2cc(O)cc(O)c12`, 51.1%. Same read-out and setting: for `O=C(/C=C/c1ccc2ccc(C(F)(F)F)cc2n1)c1ccncc1` the value was -2.03%; for `C[C@H](Nc1cc(NS(=O)(=O)N2CCC2)nc(SCc2cccc(F)c2F)n1)[C@@H](O)CO`, -3.66%. As for `COc1cccc(OC)c1-c1ccc(C[C@H](NC(=O)c2c(Cl)cccc2Cl)C(=O)O)cc1`, the inhibition in test [1] was determined as -2.4%. Consider `CC(NC(=O)[C@@H](N)Cc1ccc(O)cc1)C(=O)NCC(=O)N(C)[C@@H](Cc1ccccc1)C(=O)N[C@H](CO)CC[S+](C)[O-]` (stereo in doubt), for which the inhibition in test [1] was 2.35%. On the same count and under the same terms, as for `O=C(/C=C/c1cccc(F)c1)NC1CC1`, the figure is 8.47%; as for `CCC(=O)O[C@]1(C(=O)COC(C)=O)CC[C@H]2[C@@H]3C[C@H](C)C4=CC(=O)C=C[C@]4(C)[C@H]3[C@@H](O)C[C@@]21C`, 1.57%; as for `Cc1c(Cl)cccc1S(=O)(=O)Nc1nc(CC(=O)N2CCN(C)CC2)cs1`, 4.81%.

For `CC(C)(C)c1ccc(-c2nc3ccccc3[nH]2)cc1`, the inhibition in test [1] turned out to be 94%. As to `Cc1[nH]c(/C=C2\C(=O)Nc3ccc(F)cc32)c(C)c1C(=O)NCCN1CCCC1`, the inhibition in test [1] was 2.96%.

For SEVELAMER HYDROCHLORIDE, CHEMBL1201492, the inhibition in test [2] was -4.03%. As to `CC(=O)N(O)[C@@H]1c2cc(C#N)ccc2OC(C)(C)[C@H]1O`, the inhibition in test [1] came to -2.08%. Turning to `O=C(Oc1ccccc1)c1ccccc1O`, the inhibition in test [1] was 59.6%. As for `O=C(O)c1ccccc1C(=O)Nc1ccc(-c2ccccc2)cc1`, the inhibition in test [1] stood at 54.2%. Still for that read-out and setting: for `O=C(N[C@H](Cc1ccccc1)C(=O)O)c1sc2cc(F)ccc2c1Cl` the value was -0.15%; for `CC(=O)Nc1ccc(OC(C)=O)cc1`, -1.45%; for `CC(=O)OC[C@H](N)C(=O)O`, 3.65%.

For `CC[C@H](NC(=O)c1c(O)c(-c2ccccc2)nc2ccccc12)c1ccccc1`, the inhibition in test [1] was 2.06%. Still for that read-out and setting: for `O=C(Nc1cc(C(F)(F)F)ccc1O)Nc1cc(C(F)(F)F)ccc1O` the value was 0.26%; for `Cc1cc(/C=C2\SC(=O)N(c3ccccc3)C2=O)c(C)n1-c1cccnc1`, 66.1%; for `COCCN1CCC(C(=O)NO)(S(=O)(=O)c2ccc(Oc3ccc(OC(F)(F)F)cc3)cc2)CC1`, 1.97%. Turning to `O=C(Nc1ccc(Cl)cc1)Nc1ccc(Cl)c(Cl)c1`, in test [1], the inhibition was -2.56%.

Turning to `O=C(OCC(COC(=O)c1cccnc1)(COC(=O)c1cccnc1)COC(=O)c1cccnc1)c1cccnc1`, the inhibition in test [1] was found to be -1.03%. For `Cc1cn2c(N)c(Cl)cc(C(=O)NCC3CCN(CC(C)C)CC3)c2n1`, the inhibition in test [1] was 4.88%.

In the case of `N#Cc1cnc2c(Cl)cc(NCc3cn(CCN4CCCCCC4)nn3)cc2c1Nc1ccc(F)c(Cl)c1`, the inhibition in test [1] stood at -2.34%. As for `O=C1NN(C(=O)Nc2ccc(Br)cc2)[C@@H](c2ccccc2)[C@@H]1c1ccccc1`, the inhibition in test [1] is 13.1%. Still for that read-out and setting: for `CNc1nc(C)nc(N[C@H]2CCC[C@@H](C(=O)NCc3ccc(C#N)cc3C(F)(F)F)C2)n1` the value was -6.75%; for `c1ccc(CCNc2nc(-c3ccccc3)cs2)cc1`, 83.7%. Still for that read-out and setting: as for `CO/N=C(/C(=O)N[C@@H]1C(=O)N2C(C(=O)O)=C(Cn3ccc(=N)n3CCO)CS[C@H]12)c1csc(N)n1`, the figure is -0.61%.

For `CC(=O)NS(=O)(=O)c1ccc(NC(=O)c2ccccc2C(=O)O)cc1`, the inhibition in test [1] was -6.68%. Turning to `CC(C)C1=C2[C@H]3CC[C@@H]4[C@@]5(C)CC[C@H](OC(=O)CC(C)(C)C(=O)O)C(C)(C)[C@@H]5CC[C@@]4(C)[C@]3(C)CC[C@@]2([C@@H](O)CN(CCN(C)C)Cc2ccc(Cl)cc2)CC1=O`, in test [1], the inhibition was -0.39%. On the same count and under the same terms, as for `Cc1nc2cnc3ccc(C#Cc4cccnc4)cc3c2n1-c1ccc(C(C)(C)C#N)cc1`, the figure is 3.93%. On the same count and under the same terms, for `Oc1ccc(-c2nc3cc(O)cc(Br)c3o2)cc1` the value was 54.3%.

Consider `COc1ccc(NS(=O)(=O)c2ccc(/N=N/c3ccc(O)c(C(=O)O)c3)cc2)nn1`, for which the inhibition in test [1] was -4.06%. Still for that read-out and setting: for `Cc1cc(O)cc2c1O[C@@](C)(CCC[C@@H](C)CCC[C@@H](C)CCCC(C)C)CC2` the value was -3.19%; for `Cn1ncc2c(N3CCOCC3)nc(-c3cccc(O)c3)nc21`, -1.99%. Turning to `CCCCCCCCC(=O)N[C@H](CN1CCCC1)[C@H](O)c1ccc2c(c1)OCCO2`, the inhibition in test [1] amounted to 6.86%.

With `O=C(Nc1cccc(Cl)c1)c1ccccn1`, the inhibition in test [1] worked out at 97.2%. Same read-out and setting: for `CN[C@@H]1[C@@H](O[C@H]2O[C@H](CO)[C@@H](N)[C@H](O)[C@H]2O)O[C@H]2C[C@@H](N)[C@H](O[C@H]3[C@H](O)[C@@H](O)[C@H](N)C[C@@H]3N)O[C@@H]2[C@@H]1O` the value was 10.2%; for `COc1cccc(-n2nc(C(=O)O)cc2-c2ccc(C3CCCCC3)c(Cl)c2)c1`, 1.57%. Still for that read-out and setting: for `Cc1cc(/C=c2/sc3nc4ccccc4n3c2=O)c(C)n1-c1ccccc1` the value was -1.28%; for `CCOc1c(N2CCOCC2)cnn(C)c1=O`, 2.39%; for `O=C(CCCS)NC1CCN(C(=O)COc2ccc(Cl)cc2Cl)CC1`, 7.84%. Regarding `CN[C@@H](CCCNC(=N)N)C(=O)O`, in test [1], the inhibition was determined as -8.08%.

On to `CCC1OC(=O)CC(O)C(C)C(OC2OC(C)CC(N(C)C)C2O)C(CC=O)CC(C)C(=O)/C=C/C2(C)OC2C1C` (stereo not drawn), for which the inhibition in test [1] is 10.6%. With `COC(=O)c1cc(OC)c2c(c1-c1c(CO)cc(OC)c3c1OCO3)OCO2`, in test [1], the inhibition is -0.94%.

Regarding `Cc1cn2nc([C@@H]3CCCCN3C(=O)c3cc(Cl)ccc3NS(C)(=O)=O)cc2nc1N1CC[C@H](N)C1`, in test [1], the inhibition was -2.52%. Regarding `CC(C)(CCCCCC(O)CCCCCC(C)(C)C(=O)O)C(=O)O`, the inhibition in test [1] worked out at 1.13%. Still for that read-out and setting: as for `CN1CCN(c2cccc(Nc3nc4c(-c5ccc(S(C)(=O)=O)cc5)cccn4n3)c2)CC1`, the figure is -1.82%. Still for that read-out and setting: as for `O=c1c2ccccc2[se]n1-c1ccccc1`, the figure is 52.4%; as for `CC(C)c1ccc(C(=O)c2cccs2)c(SCCCCCCCCN(C)C)n1`, 3.78%.

The values above are taken from ChEMBL document CHEMBL4808148, “HDAC6 screening dataset using tau-based substrate in an enzymatic assay yields selective inhibitors and activators” (2021).
